Most compounds without a hit are left out; they make up all but 7.3% or so of the library.
HCV inh: inhibitors of hepatitis C virus infection; Huh7.5.1 HCVcc-Cre infection, luciferase reporter, 44 h; Potency, µM (series often up to 41.8 µM), most hits filed as inhibitors; 340,000 compounds, 3.4% hits; active = well fitted inhibition curve with a large enough effect; inconclusive = small, poorly fitted or top-dose-only effect, or another doubt; inactive = no such curve, though single readings can be large or run the other way
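A cell-based infection assay in which seeded cells (1,000 per well) receive test compound after 4 h, are inoculated with HCVcc-Cre at approximately 0.5 moi, and are incubated 44 h before luminescence detection.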
Vaccinia mCherry: inhibitors of vaccinia virus infection (mCherry reporter signal). Vaccinia virus mCherry reporter infection, fluorescence. Potency, µM (series often up to 36.5 µM), most hits filed as inhibitors. 310,000 compounds, 0.63% hits; calls by dose curve; tested in A549 cells; also: nearly all actives have a fitted effect of over 35% in size
VACV Venus inh: inhibitors of vaccinia virus (Venus reporter); Potency, µM (highest dose often 36.5 µM), usual class: inhibitors; Vaccinia virus Venus reporter expression, fluorescence; 330,000 compounds, 0.46% hits; AID 720580; calls by dose curve; tested in A549 cells; also: nearly all actives have a fitted effect of over 30% in size
FMDV antiviral: blocks foot and mouth disease virus | FMDV antiviral cell-based qHTS | AID 1159524 | Potency, µM (titrated, usually from 57.9 µM), actives largely listed as inhibitors | 410,000 compounds, 1.2% hits; calls by dose curve; tested in HEK293T cells; also: read-out not given here; nearly all actives have a fitted effect of over 45% in size
HCMV inh: human cytomegalovirus inhibition; activity change, negative = inhibition, % at 57.5 µM; 410,000 compounds, 4.5% hits; AID 1259415; HFF cells, HCMV-luciferase reporter, 72 h; stronger effect = lower value; in the data active = activity change below about -60%; inconclusive = no clear call, values can overlap the other calls; inactive = above about -39%
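After 16 h attachment at 37C, HFF cells received test compound and HCMV-luciferase (1 PFU/cell); reporter luminescence read 72 h later, data normalized against buffer-only and known inhibitor Salinomycin.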
Of the large screens only hits and unclear results are named; the others gave an inactive call.

C=CCOc1nc(-c2ccncc2)nc2ccccc12	HCV inh 5.01µM
CC(=O)c1cccc(NC(=O)Nc2ccc3c(c2)N(C)C(=O)CS3)c1	HCV inh 3.16µM, FMDV antiviral inconclusive, HCMV inh inconclusive
Cc1cc(C(=O)NCc2cc(C)n(C)n2)sc1-c1ccccc1	HCV inh 3.98µM, HCMV inh -82.6
O=C(c1ccccc1)c1nc[nH]c1C(=O)Nc1ccccc1	HCMV inh -65 (no result: Vaccinia mCherry)
Cc1ccc(NC(=O)c2cc(S(=O)(=O)NCCC3=CCCCC3)ccc2F)cc1F	HCV inh 4.5µM, Vaccinia mCherry inconclusive, VACV Venus inh inconclusive, FMDV antiviral inconclusive, HCMV inh -71
O=C(Cn1ncc2c3ccccc3n(Cc3ccccc3)c2c1=O)NCCCN1CCCC1=O	HCMV inh -67.0
N#Cc1nc(-c2ccccc2)cc(-c2ccccc2)n1	none (no result: HCV inh, FMDV antiviral, HCMV inh)
COc1ccc(NCc2ccc3c(c2)OCO3)cc1Cl	Vaccinia mCherry 11µM, HCMV inh inconclusive (no result: FMDV antiviral)
CCN(C(=O)C1CCN(c2nc(-c3ccc(OC)cc3)no2)CC1)c1ccc(OC)cc1	HCV inh 8.9µM, VACV Venus inh inconclusive, FMDV antiviral inconclusive, HCMV inh -73
COc1ccc(N2CCN(C(=O)c3ccc(CS(=O)c4cccc(Cl)c4)o3)CC2)cc1 (stereo unspecified)	FMDV antiviral inconclusive, HCMV inh -73.1 (no result: HCV inh)
COc1ccc(CN(C)CCCn2cnc3c(OCc4ccccc4)ncnc32)cc1	Vaccinia mCherry inconclusive, HCMV inh -97
COc1ccc(-c2nnc(SCCOc3ccccc3C)o2)cc1OC	none (no result: HCV inh)
COc1ccc(-n2c(C)cc(C(=O)COC(=O)Cn3cnc4ccccc43)c2C)cc1	Vaccinia mCherry inconclusive, HCMV inh inconclusive
Cc1sc2ncnc(NCC3(N4CCOCC4)CCCCC3)c2c1C	none (no result: Vaccinia mCherry)
CCc1nc(N)c(C#N)c(-c2cccc3ccccc23)c1C	none
COc1cc2c(cc1NC(=O)CSc1nccn1C)oc1ccccc12	HCV inh 2.82µM (no result: Vaccinia mCherry, VACV Venus inh)
COc1ccc(OC)c(NC(=O)C(C)Oc2ccc(Br)cc2)c1 (stereo unspecified)	HCV inh 11.2µM, HCMV inh inconclusive
Clc1ccsc1-c1csc(-c2cccnc2)n1	HCV inh 14µM, VACV Venus inh inconclusive (no result: Vaccinia mCherry)
CCOc1ccc(S(=O)(=O)n2cnc3cc(C)c(C)cc32)cc1	HCV inh 10µM, Vaccinia mCherry inconclusive, VACV Venus inh inconclusive, FMDV antiviral inconclusive, HCMV inh -86.2
Cc1ccc(-n2ncc3c(N4CCN(Cc5ccccc5)CC4)ncnc32)cc1	FMDV antiviral inconclusive (no result: HCV inh)
Nc1ccccc1C(=O)NCCCN1CCOCC1	HCMV inh -105
S=C(Nc1ccc2nc(-c3ccccn3)c(-c3ccccn3)nc2c1)N1CCCCC1	HCV inh inconclusive (no result: HCMV inh)
O=[N+]([O-])c1ccc(O)c([N+](=O)[O-])c1	HCV inh inconclusive, VACV Venus inh inconclusive, FMDV antiviral inconclusive, HCMV inh inconclusive
O=C(/C=C/c1cn(CC(O)CN2CCCCCC2)c2ccccc12)c1ccccc1 (stereo unspecified)	none (no result: HCV inh)
COC(=O)[C@]1(C)CCC[C@@]2(C)C3CC[C@@]4(C)C[C@]3(CCC21)CC(=O)N4 (stereo partly specified)	FMDV antiviral inconclusive
NS(=O)(=O)c1ccc(NC(=O)c2cnn3c2NC(=C2CC2)C=C3C(F)F)cc1	none (no result: HCV inh, FMDV antiviral, HCMV inh)
COc1ccc(NC(=O)NCCc2c[nH]c3ccccc23)c(OC)c1	none (no result: Vaccinia mCherry, VACV Venus inh)
O=C(Cn1ncc(Cl)c(Cl)c1=O)Nc1ccc2c(c1)OCO2	HCV inh inconclusive, FMDV antiviral 35.5µM, HCMV inh -101.9 (no result: Vaccinia mCherry, VACV Venus inh)
CN(Cc1c(F)cccc1Cl)C(=O)c1cccc(S(=O)(=O)N2CCN(Cc3ccccc3)CC2)c1	HCV inh inconclusive (no result: Vaccinia mCherry, VACV Venus inh)
CCN(CC)C(=O)c1cccc(-c2csc(C(O)c3ccc(OC)cc3)n2)c1 (stereo unspecified)	FMDV antiviral inconclusive (no result: HCV inh)

Screens from PubChem.
